Test results taken from the OligoGym collection.

molecular target: KCNJ11; experiment: pooled miR-30 sensor sort-seq; sequence = guide strand; settings: shRNA
Further: reference of the scale not given here.

Sequence	sensor-assay potency score (higher = more potent)
TAGCATAGTGACAAGTGCCTTG	0.123
TTATTGACAACGGAGAAGGCAG	-0.854
TTGACGGTGTTGCCAAACTTGG	-1.46
TTGCGTACCACCTGCATGTGGA	-0.169
ATCAATGACATGGTAGATGATC	-1.55
ACATGGTAGATGATCAGCGGGG	-0.798

molecular target: KCNJ4; experiment: as above; settings: shRNA

Sequence	sensor-assay potency score (higher = more potent)
TCGCTGGCCAGGTAGGAGCTGC	-1.22
TAGGTCTTGTGAAAACGTGAGT	-0.691
TTGTAGTGGCTCTTCTCCTCGA	-0.739
TCGCGCACCGAAATGACCGCGT	-0.495
TAGCGCTGCGACTTGTTGCTCA	0.0555
TAGGAGATGTTGTCCAGCGGGA	-0.546
AAAACGTGAGTAGTCCACCTTG	-0.537
TTGGCCGTTCTTCTTGACGAAG	-1.51
ATGAAGGAGTCGATGACGCAGC	-1.02
TAGTCCACCTTGTAGTGGCTCT	-0.556
TTACTCTCCTGCAGCTCCCGGG	-0.832
TCTCGTAGCAGAAGGCACTGGG	0.705
